In the supplement of paper PMC11417369:
In all, about 25,000 sequences were measured (“ln(normalized median fluorescence intensity)”: median about 9.7, highest 2% from about 11 on). Many of the other results were omitted from the sample, so the highest values are more common in it than they were.

These sequences were tested on PfAP2-HC AP2 domain (GST-tagged) (assay: gcPBM binding intensity (ln(normalized median fluorescence intensity)); higher = stronger DNA binding).
In short: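 An Agilent 4 × 180k array carrying primer-extended double-stranded 36-bp intergenic genomic probes and negative controls received GST-tagged P. falciparum DNA-binding domains expressed in E. coli, about 25 μg on average, for 1 h. The binding buffer contained 1× PBS, 1% milk, 0.2 mg/ml BSA, 0.5% salmon testes DNA and 0.03% Triton X-100. Binding intensity is the top Masliner-normalised natural-log median intensity across replicate spots of either probe orientation, read after Alexa488 anti-GST antibody staining and a 488 nm scan.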

Sequence	gcPBM binding intensity (ln)
TATATTAATAGACACACACACATATTTATATTTATA [CACACA_site6859]	11.1
AAAAAATATAAAAAAACACACAAAAAAAAAAAAAAA [CACACA_site1382]	9.71
AGCACCCACCAACACACACACACACCCACCCACCGA [CACACA_site368]	11.2
AAGACACAAAAACACACACACATACATACATACATA [CACACA_site454]	10.3
TATATACATAGACACCCACACACAAAAAAAAAAAAA [CACACA_site8186]	10.2
TAAACATACAGATACACACACACACCCACAGAGACA [CACACA_site4429]	10.6
TATATATAAATAAACACACACAAATATAATAAAAAA [CACACA_site3526]	10.9
ATACATCAAGGACACACACACACACGCACACGCACA [CACACA_site6310]	10.7
TACATATTTATATACACACACACACGGATATTTATA [CACACA_site7239]	11
TAAAATTATGTAATAACACACATATACAATACATAT [CACACA_site1236]	9.94
ACTCATAAAAATAGATGTACTTTAATAATTTGATTT [XGTACX_site8763]	9.48
ATTTTTTTTATTTTTTCAATATATATATATATATAT [CACACA_negctrl_site1444]	9.74
TACCAAAAGAAACACACACACAAAATATATAAATAT [CACACA_site1869]	10.6
AAATTAATAAGTCACACACACATATATAATATATAT [CACACA_site799]	10.4
TACACCAAAAAAAAACGTACAAAATCCCACCCAGAC [XGTACX_site4622]	11.1
TACATATTACTATTCAGTACATATTTTTTTTTCATT [XGTACX_site7468]	9.81
AAGTTCAAAATAAATGGTACAGAAGTATATATATCA [XGTACX_site174]	9.75
TACCCACTAAAATACACACACACACCCACATATATA [CACACA_site6141]	10.4
ATATACATTAAATGAACACACATAAATAAATTACAT [CACACA_site2852]	9.89
ATATATTTATATATATGTACATATTATGTTAAGAAA [XGTACX_site1111]	9.69

Sequence	gcPBM binding intensity (ln)
AATGAACAGACGAGCACACACACACCCATATATATA [CACACA_site1018]	10.9
ATAAGAAAAAGACACACACACAAAAAAAAAAAAAAA [CACACA_site2828]	10.2
TATTATATCTTATATGTATATTCCCACAAATTATAT [GTGCAC_negctrl_site362]	9.59
CTTATATTAAAACACACACACGCACAAAACAGAAAT [CACACA_site1462]	11
AATAAATATATATACACACCCATATATATATATATA [CACACA_site2595]	9.63
AATACACCCAGACACACACACAAAAAAAAAAAAAAA [CACACA_site513]	10.1
TACCAAAATAGACACACACACAAAATATGTAAATAT [CACACA_site6963]	11
GTATAATAGAAACACACACACACACCCAAAAAAAAA [CACACA_site2010]	10.7
TATTAAATTATATAGACACACATTATATATATATAT [CACACA_site4345]	9.78
AATAAATTGGTATGTTGTACAAAGTAACCATCGATT [XGTACX_site2823]	9.75
ATATATATATATATGTGTACTAATAAGGTTAAATAA [XGTACX_site1535]	9.85
ATTATATATATCAGGTGTACGTAAAAAAAATGGACG [XGTACX_site1028]	9.88
AGAGCATAATAAAACACACACATACATACATATATA [CACACA_site935]	10.3
ACATCAAGCAGACACACACACACACCCACCCACCCA [CACACA_site8012]	11.5
TCATAAAGAACAAAGTGTACCTATATATTACATACA [XGTACX_site7595]	9.59
ACCCATTTAACAAAATGTACATTATTATAATTACTT [XGTACX_site7105]	9.72
ATAAATAAATAAATAAATAAATAAATAAATATATAT [CACACA_negctrl_site1728]	9.74
CAATATAAAAGACACACACACAAACATATATTTATA [CACACA_site7697]	11.3
AAGTATTATATATTTTGTACATATATAAAACCACAA [XGTACX_site5508]	9.61
AAAAAAAAAAAAAAAAAAAAATATATATATATATAT [GTGCAC_negctrl_site426]	9.47

Sequence	gcPBM binding intensity (ln)
TTATATTATAGACACACACACAAAAAAAAAAAAAAA [CACACA_site3816]	10.1
AAAAAAGAAAAAAGGACACACATAAATATACACCCG [CACACA_site5590]	10.2
CACAAACAAAGACACACACACACACGCACAAAAATG [CACACA_site7193]	10.7
TATTAATACAGACACACACACACACCCAATAAAATA [CACACA_site243]	10.8
AAAATAATTTTATAGTTGCACTATATCGTATACAAT	9.71
TGAATAATAAAAAATACACACACATATATATATATT [CACACA_site9146]	10.1
CAAAATAAAAATAACACACACATTTATTTATATACA [CACACA_site6679]	10.1
TAAAAGTTGAAGCACACACACAAAAGAAATACAATA [CACACA_site6649]	11.3
AGAAAATACACGCATACACACACACCCACCCACATA [CACACA_site8115]	11.3
TAGGAAAAGAAAAGCACACACATAAATAGATATATA [CACACA_site6382]	10.3
ATAGAAACATATTGACGTACAGTATAATAATACAGT [XGTACX_site197]	9.91
TATTATTTATATGATACACACGTACATATACACATA [CACACA_site9275]	9.86
AAAATTTAAAGCATGACACACAATTATATTATGTGC [CACACA_site3435]	9.76
TATATAACATAATATACACACATTATGTGCGTAATT [CACACA_site4073]	9.75
TTAAGCCGCAATATGGGTACATAGGAAGAAGGGGAA [XGTACX_site8397]	9.56
AGAAAAAAACAACATGCACACGCACCCACAAAAAAA [CACACA_site7908]	10.4
TTTCCAAATTGTTGACGGACACTCACGAATAGTTAT [XGTACX_site5720]	9.63
ACAAAACATATATTCTGTACATATATAATGGTGACT [XGTACX_site6796]	9.77
TATTTTGTTCTTTCCACACACAAATACAGATATTGT [CACACA_site6097]	10.1
